# Results: PubChem BioAssay (Tox21)
# Values joined by “and” are separate entries in the source; they are usually repeats but may differ in a detail not shown here. Equal values may be shown once. More than one record can exist for a structure, and the calls need not agree. Active and inactive are the calls of the source. Where a call stands in place of a potency, no number is given. Unless noted, calls follow the shape of the dose curve; as a rule, active = well fitted curve in the direction sought with a large enough effect in the repeat runs; inconclusive = weak or mixed curves; inactive = no such curve, though single readings can be large; an effect the other way counts as inactive or inconclusive.
# Legend:
# [1] = qHTS assay to identify small molecule antagonists of the thyroid receptor (TR) signaling pathway - cell viability counter screen (AID 743064); also: nearly all actives have a fitted effect of over 50% in size; also: potency is read from the fitted curve at half-maximal effect
# Outline: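 Compounds were tested on GH3.TRE-Luc cells in the presence of T3 at 1 nM final. Following 23.5 h at 37 °C, cell viability was quantified by CellTiter-Fluor.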
# [2] = qHTS assay to identify small molecule antagonists of the thyroid receptor (TR) signaling pathway (AID 743065); also: nearly all actives have a fitted effect of over 55% in size; also: potency is read from the fitted curve at half-maximal effect
# Outline: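 GH3.TRE-Luc rat pituitary cells (two TREs driving luciferase) were dosed with compound, then stimulated with 1 nM T3 (final) for 23.5 h at 37 C. ONE-Glo luminescence was the read-out, with CellTiter-Fluor fluorescence as the cytotoxicity counter-screen.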
# [3] = system: thyroid hormone receptor (rat, GH3 cells); assay: qHTS assay to identify small molecule agonists of the thyroid receptor (TR) signaling pathway (AID 743066; calls by dose curve)
# [4] = biological target: Estrogen receptor (Homo sapiens) (UniProt P03372); assay: qHTS assay to identify small molecule antagonists of the estrogen receptor alpha (ER-alpha) signaling pathway (AID 743069; active = well fitted curve in the direction sought with a large enough effect in the signal ratio in the repeat runs, not every such curve was filed as active; inconclusive = weak or mixed curves, or effect the other way; inactive = no such curve, though single readings can be large or run the other way; the % refers to the signal ratio; also: potency is read from the fitted curve at half-maximal effect)
# Sequence of Estrogen receptor (Homo sapiens) (P03372 whole entry, looked up): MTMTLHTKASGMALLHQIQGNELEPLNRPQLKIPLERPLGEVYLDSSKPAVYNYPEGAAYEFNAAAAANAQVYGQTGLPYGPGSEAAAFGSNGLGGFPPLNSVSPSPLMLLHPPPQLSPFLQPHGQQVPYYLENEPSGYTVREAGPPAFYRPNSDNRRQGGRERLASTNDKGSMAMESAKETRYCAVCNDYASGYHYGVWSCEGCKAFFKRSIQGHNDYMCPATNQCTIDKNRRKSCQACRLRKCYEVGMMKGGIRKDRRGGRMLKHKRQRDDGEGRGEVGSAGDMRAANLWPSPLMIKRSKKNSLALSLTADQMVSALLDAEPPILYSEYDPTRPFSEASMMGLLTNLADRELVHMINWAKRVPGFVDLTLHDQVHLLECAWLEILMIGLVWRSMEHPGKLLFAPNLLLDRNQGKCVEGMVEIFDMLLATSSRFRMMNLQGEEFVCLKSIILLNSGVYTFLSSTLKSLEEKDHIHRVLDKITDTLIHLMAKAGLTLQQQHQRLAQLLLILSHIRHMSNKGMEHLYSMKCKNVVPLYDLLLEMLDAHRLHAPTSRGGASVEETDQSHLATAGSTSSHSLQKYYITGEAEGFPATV
# Outline: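 Reporter cells (ER-alpha-bla, HEK293 background) are conditioned overnight in stripped-serum medium (2% charcoal-stripped FBS). Compound and 17beta-estradiol exposure runs 18 hr at 37C, 5% CO2.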
# [5] = qHTS assay to identify small molecule antagonists of the estrogen receptor alpha (ER-alpha) signaling pathway - cell viability counter screen (AID 743074; calls by dose curve;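 also: HEK293 cells carrying ER-alpha-UAS-bla reporter stimulated with 17beta-estradiol; nearly all actives have a fitted effect of over 45% in size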)
# [6] = biological target: Estrogen receptor (Homo sapiens) (UniProt P03372); assay: qHTS assay to identify small molecule agonists of the estrogen receptor alpha (ER-alpha) signaling pathway (AID 743075; calls by dose curve;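 also: HEK293 GripTite cells with ER-alpha and UAS-driven beta-lactamase reporter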; also: potency is read from the fitted curve at half-maximal effect)
# [7] = biological target: Estrogen receptor (Homo sapiens) (UniProt P03372); assay: qHTS assay to identify small molecule agonists of the estrogen receptor alpha (ER-alpha) signaling pathway using the BG1 cell line (AID 743079); settings: BG1Luc4E2 cells, ERE-luciferase agonist, 22 h; activation: at 70.3 µM (top of the series); also: nearly all actives have a fitted effect of over 20% in size; also: potency is read from the fitted curve at half-maximal effect
# [8] = qHTS assay to identify small molecule antagonists of the estrogen receptor alpha (ER-alpha) signaling pathway using the BG1 cell line (AID 743080; calls by dose curve;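 also: BG1 cells stimulated with 17beta-estradiol alongside compound; nearly all actives have a fitted effect of over 25% in size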; also: potency is read from the fitted curve at half-maximal effect)
# Outline: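 BG1Luc4E2, endogenous ER-alpha, 4xERE-luc; 5 d charcoal-stripped FBS, phenol red free; 24 h plating; cpd + 17beta-estradiol 21.5 h, 37 C/5% CO2; CellTiter-Fluor viability 30 min, then ONE-Glo luciferase 30 min RT.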
# [9] = qHTS assay to identify small molecule antagonists of the estrogen receptor alpha (ER-alpha) signaling pathway using the BG1 cell line - cell viability counter screen (AID 743081);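 also: compound given together with 17beta-estradiol as the ER stimulus; nearly all actives have a fitted effect of over 45% in size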
# [10] = biological target: Aromatase (Homo sapiens) (UniProt P11511); assay: qHTS assay to identify aromatase inhibitors (AID 743083); also: nearly all actives have a fitted effect of over 55% in size; also: potency is read from the fitted curve at half-maximal effect
# Sequence of Aromatase (Homo sapiens) (P11511 whole entry, looked up): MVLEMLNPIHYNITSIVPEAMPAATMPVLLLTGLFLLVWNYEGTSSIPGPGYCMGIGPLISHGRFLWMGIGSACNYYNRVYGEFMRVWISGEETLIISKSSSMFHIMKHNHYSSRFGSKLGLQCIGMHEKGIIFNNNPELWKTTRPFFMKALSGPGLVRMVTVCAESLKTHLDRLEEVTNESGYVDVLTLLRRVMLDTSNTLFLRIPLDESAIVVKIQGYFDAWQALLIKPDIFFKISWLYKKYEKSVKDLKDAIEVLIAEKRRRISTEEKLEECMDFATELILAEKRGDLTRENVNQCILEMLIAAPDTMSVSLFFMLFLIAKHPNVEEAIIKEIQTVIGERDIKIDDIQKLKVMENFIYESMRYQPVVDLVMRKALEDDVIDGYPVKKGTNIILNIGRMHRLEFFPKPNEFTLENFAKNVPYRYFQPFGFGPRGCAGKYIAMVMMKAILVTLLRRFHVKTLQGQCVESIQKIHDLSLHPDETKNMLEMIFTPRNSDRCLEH
SMILES,Potency [1],Potency [2],outcome [3],Potency [4],Potency [5],Potency [6],Potency [7],Potency [8],Potency [9],Potency [10]
O[C@@H]1CO[C@H]2[C@@H]1OC[C@@H]2O,inactive,inactive,inactive,inactive,inactive,inactive,inactive,inactive,inactive,inactive
O=C(/C=C/c1ccc(O)c(O)c1)O[C@@H]1C[C@@](OC(=O)/C=C/c2ccc(O)c(O)c2)(C(=O)O)C[C@@H](O)[C@@H]1O,inactive,inactive,inactive,inactive,inactive,inactive,inactive,inactive,inactive,inactive
CC(C)(C)C(=O)C(=O)O,inactive,inactive,inactive,inactive,inactive,inactive,inactive,inactive,inactive,inactive
CCN(CC)CCNC(=O)COc1ccc(OC)cc1,inactive,inactive,inactive,inactive,inactive,inactive,23.7 µM (active),inactive,inactive,inactive
Cc1ccc(CO)cc1,inactive,inactive,inactive,inactive,inactive,inactive,inactive,inactive,inactive,inactive
Cc1cc(=O)c2c(O)c3c(O)cc(=O)c4c3c3c(cc(O)c1c23)C(C)(C)C=4O,0.841 µM (active),0.596 µM (active),,,,,,,,
Nc1ncnc2c1ncn2[C@H]1CC[C@@H](CO)O1,inactive,inactive,inactive,inactive,inactive,inactive,inactive,inactive,inactive,inactive
O=c1[nH]c2ccc(Cl)cc2o1,inactive,inactive,inactive,inactive,inactive,inactive,inactive,inactive,inactive,inactive
CCC=CC#N,inactive,inactive,inactive,inactive,inactive,inactive,inactive,inactive,inactive,inactive
CN1C(=O)N(c2ccccc2Br)Cc2cnc(Nc3ccc4c(c3)OCC(CO)O4)nc21 (stereo not drawn),54.5 µM (active),27.3 µM (active),inactive,2.75 µM [cytotoxic] (active),,,,,,
Cc1cc(C)c(N)cc1C,inactive,inactive,inactive,inactive,inactive,inactive,inactive,inactive,inactive,
O=Cc1c2ccccc2c(Cl)c2ccccc12,inactive,inactive,inactive,inactive,inactive,13.5 µM [inconclusive] (active),inactive,inactive,inactive,inactive
C[C@@H](CN(C)C)CN1c2ccccc2Sc2ccccc21,4.03 µM (active),10.1 µM (active),inactive,inactive,inactive,inactive,inactive,inactive,inactive,inactive
OCCOCC#CCOCCO,inactive,inactive,inactive,inactive,inactive,inactive,inactive,inactive,inactive,inactive
Cc1cc2c(OCC(CNC(C)(C)C)OC(=O)c3ccccc3)cccc2[nH]1 (stereo not drawn),11.9 µM (active),26.6 µM (active),inactive,inactive,inactive,inactive,inactive,inactive,inactive,inactive
N#CCc1ccc(Cl)cc1Cl,inactive,inactive,inactive,inactive,inactive,inactive,inactive,inactive,inactive,inactive
C=C1CCC2CC1C2(C)C (stereo not drawn),inactive,inactive,inactive,inactive,inactive,inactive,inactive,inactive,inactive,inactive
Brc1cc(Br)c(Oc2cc(Br)c(Br)cc2Br)cc1Br,inactive,inactive,inactive,inactive,inactive,inactive,inactive,inactive,inactive,
CCCC(=O)C(=O)O,inactive,inactive,inactive,inactive,inactive,inactive,inactive,inactive,inactive,inactive
C=C1c2cccc(O)c2C(O)=C2C(=O)[C@]3(O)C(O)=C(C(N)=O)C(=O)[C@@H](N(C)C)[C@@H]3[C@@H](O)[C@H]12,inactive,inactive,inactive,inactive,inactive,inactive,inactive,inactive,inactive,inactive
O=C(O)CCC(=O)C(=O)O,inactive,inactive,inactive,inactive,inactive,inactive,inactive,inactive,inactive,inactive
O=c1[nH]ncc2ccccc12,inactive,inactive,inactive,inactive,inactive,inactive,inactive,inactive,inactive,inactive
COc1ncnc(NS(=O)(=O)c2ccc(N)cc2)c1OC,inactive,inactive,inactive,inactive,inactive,inactive,inactive,inactive,inactive,inactive

SMILES,Potency [1],Potency [2],outcome [3],Potency [4],Potency [5],Potency [6],Potency [7],Potency [8],Potency [9],Potency [10]
CC(CO)CO,inactive,inactive,inactive,inactive,inactive,inactive,inactive,inactive,inactive,inactive
O=C1NC(=O)c2cc([N+](=O)[O-])ccc21,inactive,inactive,inactive,inactive,inactive,inactive,inactive,inactive,inactive,inactive
COc1cc(C(=O)NCCCCCC(=O)O)cc(OC)c1OC,inactive,inactive,inactive,inactive,inactive,inactive,inactive,inactive,inactive,inactive
CO[C@]1(NC(=O)CSC(F)F)C(=O)N2C(C(=O)O)=C(CSc3nnnn3CCO)CO[C@H]21,inactive,inactive,inactive,inactive,inactive,inactive,inactive,inactive,inactive,inactive
C=C(C)CCCC(C)CCO (stereo not drawn),inactive,inactive,inactive,inactive,inactive,inactive,inactive,inactive,inactive,inactive
CCC(=O)C1CC(C(C)C)CC=C1C (stereo not drawn),inactive,inactive,inactive,inactive,inactive,inactive,inactive,inactive,inactive,inactive
NCCNCCO,inactive,inactive,inactive,inactive,inactive,inactive,inactive,inactive,inactive,inactive
Nc1cccc2c1CN(C1CCC(=O)NC1=O)C2=O (stereo not drawn),inactive,inactive,inactive,inactive,inactive,inactive,inactive,inactive,inactive,inactive
CCC(C)(C)OC,inactive,inactive,inactive,inactive,inactive,54.7 µM [activator] (active),68.2 µM (active),inactive,inactive,inactive
CCOC(C)=O,inactive,inactive,inactive,inactive,inactive,inactive,inactive,inactive,inactive,inactive
Clc1ccc(Nc2nnc(Cc3ccncc3)c3ccccc23)cc1,inactive,13.3 µM (active),inactive,26.8 µM [inconclusive] (active) and inactive,inactive,inactive,inactive,21.1 µM (active) and 26.6 µM (active),inactive,5.31 µM (active) and 13.3 µM (active)
C=C(C)C(=O)OCCCCCCCCCCCCC,inactive,inactive,inactive,inactive,inactive,inactive,inactive,inactive,inactive,inactive
CC(O)c1ccccc1 (stereo not drawn),inactive,inactive,inactive,inactive,inactive,inactive,inactive,inactive,inactive,inactive
C[C@@H](O)[C@H]1C(=O)N2C(C(=O)O)=C([C@H]3CCCO3)S[C@H]12,inactive,inactive,inactive,inactive,inactive,inactive,inactive,inactive,inactive,inactive
O=C=Nc1cccc(C(F)(F)F)c1,60.7 µM (active),54.1 µM (active),inactive,,inactive,inactive,inactive,inactive,inactive,
CC[N+](CC)(CCNC(=O)C(=O)NCC[N+](CC)(CC)Cc1ccccc1Cl)Cc1ccccc1Cl,inactive,inactive,inactive,inactive,inactive,inactive,,inactive,inactive,inactive
CCOC(=O)c1ccccc1C(=C1C=C(Br)C(=O)C(Br)=C1)c1cc(Br)c(O)c(Br)c1,45.7 µM (active),18.2 µM (active),inactive,5.8 µM [inconclusive] (active),,,inactive,,inactive,inactive
COC(=O)CCS,inactive,inactive,inactive,inactive,inactive,inactive,inactive,inactive,inactive,inactive
C/C=C/C=C/C=O,inactive,inactive,inactive,inactive,,inactive,inactive,inactive,inactive,inactive
c1ccc(C[n+]2cccc3ccccc32)cc1,inactive,inactive,inactive,49 µM [inconclusive] (active),inactive,inactive,,61.1 µM (active),,inactive
CCCCCCCCCI,inactive,inactive,inactive,inactive,inactive,,,inactive,inactive,inactive
Cc1cscn1,inactive,inactive,inactive,inactive,inactive,inactive,inactive,inactive,inactive,inactive
